The results in this text go back to PubChem BioAssay AID463173 (ICCB-Longwood Screening Facility, Harvard Medical School, 2010).

Molecules are shown by their SMILES. The campaign covered roughly 52,000 compounds. About 4,300 (8.3%) were called active. For the sample, actives were picked, then their nearest neighbours and some compounds at random. A number with no mark means an inactive call. No stated cut-off is given here; in the data, active means survival mostly below about 52% (no sharp cut-off); inactive means mostly above about 56%.

The subject of the experiment is DeltatarO mutant. Briefly: growth inhibition of S. aureus wild type versus tarO mutant, primary screen, teichoic acid synthesis inhibitors, RN4220, OD600 (AID 463173). The note with it: OD600, 18 h, hits give low values, screened at 18.75 µg/mL (by protocol).
As to `Cc1ccc(Cl)cc1N1CCN(C(=O)C2CCCN(Cc3nc(-c4cccc(Cl)c4)oc3C)C2)CC1` (centres undefined), the survival is 66%.
With `CC(=O)c1cccc(NC(=O)Cc2noc3ccccc23)c1` the figure was 49%; with `O=C(NCCc1ccc(Cl)cc1)c1cnc2sc(N3CCOCC3)nn2c1=O`, 77%; with `Cc1ccc(Cn2c(CN3CCC(C(=O)NCC(C)c4ccccc4)CC3)cc3ccccc32)cc1` (centres undefined), 113%.
Under `COc1cc(OC)cc(-n2nnc(-c3nc(-c4ccccc4Cl)no3)c2N)c1` stands 86%; under `Cc1ccc(-n2ncc(C(=O)NC3CCCC3)c2C2CCN(C(=O)OC(C)(C)C)CC2)c(C)c1`, 70%.
With `CCc1ccc(-n2nc(C)c3c(C(=O)Nc4cc(C)ccc4C)cc(C)nc32)cc1` the figure was 60%.
As for `Cc1ccc(C(=O)NCc2nnnn2-c2ccc(C)c(C)c2)cc1`, the survival is 115%.
With `O=c1c2cn[nH]c2nc(SCc2cccc(Br)c2)n1-c1ccc(Cl)cc1` the figure was 122%.
Under `Cc1cc(C)n(-c2nc3cc(Cl)ccc3nc2N2CCN(c3ccccc3F)CC2)n1` stands 98%; under `COC(=O)C(C)n1cnc2sc3c(c2c1=O)CCCC3` (centres undefined), 92%.
Under `COc1ccc(Br)cc1CNC(=O)CSc1n[nH]c(-c2ccccc2)n1` stands 73%; under `COc1ccc(CNC(=O)c2cc3ccccn3n2)cc1OC`, 79%.
Consider `CCn1c(=O)c2cc(C(=O)N3CCN(c4cccc(OC)c4)CC3)sc2c2ccccc21`, for which the survival is 53% (active).
Under `COc1ccccc1N1CCN(c2ncnc3c2cnn3-c2cccc(Cl)c2)CC1` stands -2% (active).
Under `CCCSc1ncc(Cl)c(C(=O)Nc2sc3c(c2C(N)=O)CCCC3)n1` stands 46% (active).
With `COC(=O)c1ccc(NS(=O)(=O)c2ccc3c(c2)n(C)c(=O)c(=O)n3C)cc1` the figure was 79%; with `CCOC(=O)c1scc(-c2ccccc2)c1S(=O)(=O)Nc1cc(OC)cc(OC)c1`, 89%; with `Cc1ccc(CNC(=O)CCC(=O)N2CCSc3ccccc32)cc1`, 113%.
In the case of `CN1C(=O)c2ccccc2Sc2ccc(NC(=O)COc3ccc(F)cc3)cc21`, the survival was 87%.
Regarding `CC1=C(C(=O)Nc2ccc(Cl)cc2)C(CC(C)C)n2nc(SCc3ccccc3C)nc2N1` (centres undefined), the survival was 127%.
As for `O=C(NCc1ccc(F)cc1)c1c(O)nc2ccccn2c1=O`, the survival is 44% (active).
Under `COc1cc(CNCCSc2nnnn2C)ccc1OCc1ccccc1` stands 73%; under `O=C(O)c1cccc(N2C(=O)c3cccnc3C2=O)c1`, 83%; under `CCSc1ncc(Cl)c(C(=O)Nc2sc(C(C)=O)c(C)c2C(=O)OC)n1`, 72%.
Consider `O=C(Cc1ccccc1)Nc1sc2c(c1C(=O)Nc1cccc(Cl)c1)CCCCC2`, for which the survival was 65%.
With `Cc1cccc(N2CCN(S(=O)(=O)c3ccc4oc(=O)c5ncn(C)c5c4c3)CC2C)c1` (centres undefined) the figure was 77%.
`Cc1nccn1S(=O)(=O)c1ccc(Cl)cc1Cl`: the survival is 67%.
Under `CC(C)c1ccc(NC(=O)c2ccc(CN3CC(=O)N4CCCCC4C3=O)cc2)cc1` (centres undefined) stands 77%; under `COC(=O)c1ccc(Cn2c(SCC(=O)NCc3ccccc3)nc3ccccc32)cc1`, 102%; under `COc1ccc(-c2nc(CSCC(=O)N3CCN(c4ccc(F)cc4)CC3)c(C)o2)cc1`, 57%.
With `CCN1C(=O)c2ccccc2Sc2ccc(NC(=O)Nc3ccc(Br)c(C)c3)cc21` the figure was 71%; with `CSc1ncc(C(=O)NCc2ccc(C)cc2)c(C)n1`, 69%.
Under `Cc1ccc(NC(=O)/C(C#N)=C/c2cn(CC(=O)NCc3ccco3)c3ccccc23)cc1Cl` stands 64%; under `Cc1ccc(-c2noc(CSc3nnc(C)n3-c3ccc(C)c(C)c3)n2)cc1`, 75%.
With `CCCN1C(C(=O)c2ccccc2)=C(OC(=O)COc2ccc(C)cc2)c2ccccc2S1(=O)=O`, the survival was 19% (active).
In the case of `CCc1ccccc1N1CC(c2nc3ccccc3n2CCCOc2ccc(Cl)cc2)CC1=O` (centres undefined), the survival is 41% (active).
For `O=C(Nc1cc(C(F)(F)F)ccc1Cl)c1cnn(-c2ccccc2)c1-n1cccc1`, the survival was 0% (active).
Under `Cc1ccc(Nc2c(-c3ccncc3)nc3ccc(C)cn23)cc1` stands 102%; under `COC(=O)c1csc(N)n1`, 95%.
On to `Cc1ccc(C)c(N2CCN(C3=C(c4ccccc4)C(=O)c4ccccc43)CC2)c1`, for which the survival is 100%.
With `CCOc1cc(C#N)c(NC(=O)c2ccc(OC)c(S(=O)(=O)N3CCCC3)c2)cc1OCC`, the survival was 52%.
Under `COc1ccccc1C(=O)N(c1ccc(C)cc1)S(=O)(=O)c1ccc(Cl)cc1` stands 74%; under `CCc1ccc(-n2nc(C)c3c(C(=O)Nc4ccc(Cl)cc4)cc(C)nc32)cc1`, 66%; under `Cc1ccc(Nc2c3c(nc4nncn24)CCC3)cc1`, 62%.
Under `Cc1cc(NC(=O)CCNS(=O)(=O)c2cccc3nsnc23)ccc1Br` stands 102%; under `COc1ccc(Cl)cc1NC(=O)CSc1nnc(C)n2c1cc1occc12`, 50%.
Under `Cc1ccc(C)c(N2CCN(S(=O)(=O)c3ccc4[nH]c5c(c4c3)CCCCC5)CC2)c1` stands 80%.
Consider `Cc1[nH]n2c(=O)cc(-c3ccc(Cl)cc3)nc2c1-c1ccccc1`, for which the survival is 3% (active).
Under `Fc1ccc(Nc2nc3nonc3nc2Nc2cccc(C(F)(F)F)c2)cc1` stands -2% (active); under `CCC1CCCCN1CCCNC(=O)c1cc2c(Cl)nc3ccccc3c2s1` (centres undefined), 101%; under `CCOc1ccc(Nc2c(S(=O)(=O)c3ccc(C)cc3)cnc3ccc(OC)cc23)cc1`, 59%.
As for `CC(C)c1ccc(C2Sc3ccccc3NC3=C2C(=O)c2ccccc23)cc1` (centres undefined), the survival was 85%.
Under `CCS(=O)(=O)c1ncc(N(Cc2ccco2)Cc2ccccc2F)c(C(=O)Nc2cccc(Cl)c2)n1` stands 60%.
